The values below come from PubChem BioAssay (NCATS).

Results filed as inconclusive are left out. A call without a number means that no potency is given here. Active and inactive are the calls of the source. Calls come from the whole dose curve; as a rule, active = well fitted curve in the direction sought with a large enough effect; inconclusive = small, poorly fitted or top-dose-only effect, or another doubt; inactive = no such curve, though single readings can be large; an effect the other way counts as inactive or inconclusive.

The target of experiment [1] is Aldehyde dehydrogenase, mitochondrial (Homo sapiens) (UniProt P05091). Description: qHTS for Inhibitors of the Aldehyde Dehydrogenase Family (ALDH2) Primary screen (AID 2061308). Note: nearly all actives have a fitted effect of over 55% in size.
Experiment [2] has as its target Retinaldehyde dehydrogenase 3 (Homo sapiens) (UniProt P47895). The experiment is described as follows: qHTS for Inhibitors of the Aldehyde Dehydrogenase Family (ALDH1A3) Primary screen (AID 2061315).

For the compound `Cc1ccc(S(=O)(=O)N2CCN(S(=O)(=O)c3ccc4c(c3)OCCO4)CC2)cc1`, the Potency result in experiment [1] and in experiment [2] was “inactive” throughout.
With `COc1ccc(-c2ccc(Nc3nc(-c4ccncc4)nc4ccccc34)cc2F)cc1F`, the Potency result in experiment [1] and in experiment [2] was “inactive” each time.
With `CCc1ccccc1C(=O)N1CCc2cc(-c3nc(NC(=O)Cc4ccc5c(c4)OCO5)sc3C)ccc21`, the Potency result in experiment [1] and in experiment [2] was “inactive” in each case.
Take `O=C(c1ccc2c(c1)ncn2-c1ccccc1)N1CCCCC1`: the Potency entry in experiment [1] and in experiment [2] was “inactive” in each case.
As for `CC1(C)CC[C@]2(C(=O)O)CC[C@]3(C)C(=CCC4[C@@]5(C)C[C@@H](O)[C@H](O)C(C)(C)C5CC[C@]43C)C2C1` (some centres not stated), the Potency entry in experiment [1] and in experiment [2] was “inactive” in each case.
As to `CCCCN1C(=O)c2ccccc2C1=O`, the Potency entry in experiment [1] and in experiment [2] was “inactive” throughout.
As for `COc1cccc(CNc2ccc(S(=O)(=O)Nc3nc(C)cs3)cc2)c1O`, the Potency entry in experiment [1] and in experiment [2] was “inactive” in each case.
Consider `Cc1ccc(-c2cc(C(=O)N3CC[S+](=O)([O-])CC3)c3ccccc3n2)cc1C`, for which the Potency result in experiment [1] and in experiment [2] was “inactive” throughout.
Take `CC(=O)O[C@@H]1CC2C(C)(C)C(=O)C=C[C@]2(C)C2CC[C@@]3(C)[C@H](c4ccoc4)OC(=O)[C@H]4O[C@]43[C@@]21C` (some centres not stated): the Potency entry in experiment [1] and in experiment [2] was “inactive” each time.
Consider `CC(=O)Nc1sc2c(c1-c1nc(-c3ccccc3)cs1)CCN(C(C)C)C2`, for which the Potency entry in experiment [1] and in experiment [2] was “inactive” throughout.
Turning to `O=S(=O)(c1ccc2c(c1)OCCO2)N1CCN(S(=O)(=O)c2cc(F)ccc2F)CC1`, the Potency entry in experiment [1] and in experiment [2] was “inactive” throughout.
As for `CCN(CC)C(=O)COC(=O)c1ccc(S(C)(=O)=O)c([N+](=O)[O-])c1`, the Potency result in experiment [1] and in experiment [2] was “inactive” in each case.
As to `Clc1ccc(CSc2nc3ncc(Br)cc3[nH]2)cc1Cl`, the Potency result in experiment [1] and in experiment [2] was “inactive” in each case.
As for `O=C(Nc1ncc(Cc2ccc(C(F)(F)F)cc2)s1)c1ccc(-c2cccc([N+](=O)[O-])c2)o1`, the Potency result in experiment [1] and in experiment [2] was “inactive” in each case.
In the case of `Cc1ccc(-c2ccc(=O)n(CC(=O)N(C)C(C)c3cccs3)n2)cc1` (configuration not stated), the Potency result in experiment [1] and in experiment [2] was “inactive” throughout.
For the compound `CN(C)c1cccc(NS(=O)(=O)c2ccc(NC(=O)Cc3ccc(Cl)c(Cl)c3)cc2)c1`, the Potency result in experiment [1] and in experiment [2] was “inactive” throughout.
`Cn1nnnc1Sc1ncnc2scc(-c3cccc4ccccc34)c12`: the Potency result in experiment [1] and in experiment [2] was “inactive” each time.
In the case of `Oc1c(C(Nc2ccccn2)c2ccccc2)cc(Cl)c2cccnc12` (configuration not stated), the Potency result in experiment [1] and in experiment [2] was “inactive” in each case.
For the compound `Cc1nc(NCc2ccccc2)c2nc(-c3ccccc3)n(CC(C)(C)CN(C)C)c2n1`, the Potency entry in experiment [1] and in experiment [2] was “inactive” in each case.
Turning to `Cc1noc(C)c1-c1ccc2ncnc(NC(C)c3ccco3)c2c1` (configuration not stated), the Potency result in experiment [1] and in experiment [2] was “inactive” in each case.
For the compound `CN1CCC(N(Cc2cccs2)c2ccccc2)CC1`, the Potency result in experiment [1] and in experiment [2] was “inactive” each time.
For `COc1cccc(CNc2ccc(S(=O)(=O)Nc3ncc(C)s3)cc2)c1O`, the Potency entry in experiment [1] and in experiment [2] was “inactive” throughout.
On to `OC1C=C2C3CN(Cc4cc5c(cc43)OCO5)C2CC1O` (configuration not stated), for which the Potency result in experiment [1] and in experiment [2] was “inactive” in each case.
`CCOC(=O)c1ccc(-c2ccc3ncnc(NCCc4cnc[nH]4)c3c2)o1`: the Potency result in experiment [1] and in experiment [2] was “inactive” each time.
Consider `NC(=O)C1CCN(c2nc(-c3cccc(C(F)(F)F)c3)cs2)CC1`, for which the Potency entry in experiment [1] and in experiment [2] was “inactive” throughout.
Regarding `COc1ccc(CN(Cc2ccccc2)C(=O)c2ccccc2)cc1COc1ccc(NC(C)=O)cc1`, the Potency result in experiment [1] and in experiment [2] was “inactive” throughout.
Consider `Cc1ccc(-c2nn(CC(=O)N(C)C(C)c3ccco3)c(=O)cc2C)cc1` (configuration not stated), for which the Potency entry in experiment [1] and in experiment [2] was “inactive” each time.
Consider `CCOC(=O)CCc1cc(F)c(S(=O)(=O)N2CCN(S(=O)(=O)c3ccc4c(c3)OCCO4)CC2)cc1F`, for which the Potency entry in experiment [1] and in experiment [2] was “inactive” each time.
As to `O=C1CCCC2=C1C(c1cnccc1C(F)(F)F)N=C(Nc1nc3ccccc3o1)N2` (configuration not stated), the Potency result in experiment [1] and in experiment [2] was “inactive” in each case.
Regarding `CC(=O)Nc1sc2c(c1-c1ccccc1)CCNC2`, the Potency entry in experiment [1] and in experiment [2] was “inactive” each time.
`Clc1cccc(-c2nc(-c3ccc(-c4nn[nH]n4)cc3)no2)c1`: the Potency entry in experiment [1] and in experiment [2] was “inactive” in each case.
With `O=C(Cc1ccc(Cl)c(Cl)c1)Nc1ccc([S+](=O)([O-])Nc2ccc3[nH]ccc3c2)cc1`, the Potency result in experiment [1] and in experiment [2] was “inactive” throughout.
On to `O=C([C@H](Cc1ccc(O[S+](=O)([O-])c2cccc3cnccc23)cc1)N[S+](=O)([O-])c1cccnc1)N1CCN(c2ccccc2)CC1`, for which the Potency entry in experiment [1] and in experiment [2] was “inactive” each time.
For the compound `O=C(Cc1nnc(CNC(=O)c2ccccc2)s1)Nc1ccc(C(F)(F)F)cc1Cl`, the Potency result in experiment [1] and in experiment [2] was “inactive” each time.
On to `CC(=O)Nc1sc2c(c1-c1ccc3[nH]ccc3c1)CCNC2`, for which the Potency entry in experiment [1] and in experiment [2] was “inactive” throughout.
As to `CCCn1c(-c2ccc(F)cc2)nc2c(N3CCN(Cc4nc(OC)cc(OC)n4)CC3)nc(C)nc21`, the Potency result in experiment [1] and in experiment [2] was “inactive” throughout.
As for `Cn1nnnc1Sc1ncnc2scc(-c3ccc4ccccc4c3)c12`, the Potency entry in experiment [1] and in experiment [2] was “inactive” throughout.
For the compound `O=C(Nc1ccc(-c2nc3ccccc3[nH]2)cc1)c1ccc(Oc2ccccc2)cc1`, the Potency result in experiment [1] and in experiment [2] was “inactive” throughout.
`Cn1ccc2cc(-c3ccc4ncnc(NCc5cccnc5)c4c3)ccc21`: the Potency entry in experiment [1] and in experiment [2] was “inactive” throughout.
Regarding `COc1ccc(OC2=NS(=O)(=O)c3ccccc32)cc1`, the Potency entry in experiment [1] and in experiment [2] was “inactive” throughout.
As to `CC[C@@H]1C[C@]1(NC(=O)[C@@H]1C[C@@H]2CN1C(=O)[C@H](C(C)(C)C)NC(=O)OCC(C)(C)CCCCc1cccc3c1CN(C3)C(=O)O2)C(=O)NS(=O)(=O)C1CC1`, the Potency entry in experiment [1] and in experiment [2] was “inactive” in each case.
